PubChem BioAssay (NCATS)
Records with an inconclusive call do not appear. Activity calls are given as the source filed them. Calls come from the whole dose curve; as a rule, active = well fitted inhibition curve with a large enough effect; inconclusive = small, poorly fitted or top-dose-only effect; inactive = no such curve, though single readings can be large or run the other way.

What follows are compounds tested on Zika virus NS2B-NS3 protease (linked construct) (assay: Primary screen NINDS Rhodamine qHTS for Zika virus inhibitors (AID 1347160; note: nearly all actives have a fitted effect of over 55% in size)). Settings: purified NS2B-NS3 protease, Rhodamine110 substrate fluorescence; series mostly up to 57.1 µM.
Method in brief: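 In 10 mM Tris-HCl pH 8.0 containing 0.01% Tween 20, linked NS2B-NS3 protease (25 nM final) is exposed to test compounds for 15 min. Cleavage of 1.5 microM Rhodamine110 substrate is tracked by fluorescence over 15 min.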
% is set by controls: 0 for no effect and ±100 for the full control effect; potency is the fitted concentration of half-maximal effect.

Row | Compound | Potency | activity change, negative = inhibition
1 | C=C1CC[C@H]2C(=C)CC[C@H]3C(=C)C(=O)O[C@@H]3[C@@H]12 | inactive | –
2 | C=C1C(=O)OC[C@@H]1C/C=C(\C)CC1CC(C)C(=O)O1 (stereo partly drawn) | 15.8 µM (active) | –
3 | CC(=O)O[C@@H]1C[C@]2(C)[C@@]3(CCC4[C@@]5(C)CC[C@H](O[C@@H]6O[C@H](C(=O)O)[C@@H](O)[C@H](OC7OC(CO)C(O)C(O)[C@H]7O[C@@H]7O[C@@H](C)[C@H](O)[C@@H](O)[C@H]7O[C@@H]7OC[C@](O)(CO)[C@H]7O)[C@H]6OC6OC(CO)C(O)C(O)C6O)C(C)(C)C5CC[C@]42C)OC[C@@]12CCC(C)(C)CC23 (stereo partly drawn) | – | -13.3% [at 10.7 µM] (inactive)
